Data: PubChem BioAssay AID1259422 (The Scripps Research Institute Molecular Screening Center, 2018)
In all, about 640,000 compounds went through this assay and about 9,300 (1.5%) were called active. The sample holds actives, similar compounds and a random draw of the others, so the mix is not that of the screen. A number with no mark means an inactive call. No stated cut-off is given here; in the data, active means inhibition above about 32%; inactive means the rest.

assay: TEAD-YAP interaction inhibition, primary screen, TEAD-YAP interaction inhibitor project, luminescence, HEK-TIYL cells (AID 1259422); conditions: TEAD-Gal4/YAP UAS-luciferase luminescence, at 9.12 µM, hits give high values;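 further: 0% = median of test compound wells and 100% = reference inhibitor wells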

Structure (SMILES)	inhibition
COc1ccccc1-n1nnnc1SCC(=O)c1ccc(Br)s1	2.7%
O=C1CCC(=O)N1CC(=O)N(Cc1ccccn1)c1nc2ccccc2s1	18.1%
O=C(NCc1ccccc1)c1csc(Nc2ncccn2)n1	5.56%
Cc1ccnc(NC(c2ccc(O)cc2)c2ccc3ccc(C)nc3c2O)c1 (stereo not drawn)	-16.1%
C/C(=C\C(=O)ONC(=O)c1ccccc1)NCc1ccccc1	-18.2%
COC(=O)CNc1nc(Cl)nc(Nc2ccc(I)cc2C)n1	-1.03%
Cc1ccc(N=C2NC(=O)/C(=C\c3ccc(-c4ccccc4[N+](=O)[O-])o3)S2)c(C)c1	-2.23%
COc1ccc([N+](=O)[O-])cc1C1=N/C(=C/c2ccc(C(C)C)cc2)C(=O)O1	1.78%
COc1ccc(Nc2ncc(-c3cccc(NC(C)=O)c3)n3ccnc23)cc1	-67.3%
CCc1nc2sc3c(N4CCCC4)ncnc3c2c2c1COC(C)(C)C2	-9.9%
O=[N+]([O-])C1CS(=O)(=O)C=C1N(Cc1ccccc1)c1ccccc1 (stereo not drawn)	39.5% (active)
COc1cc(Nc2nc(Nc3nccc4ccccc34)nc3c2ncn3-c2ccsc2)cc(OC)c1OC	12.9%
CC(C)(C)NC(=O)c1cnn2c(C(F)(F)F)cc(-c3ccc(F)cc3)nc12	6.73%
CCOC(=O)C1(CCOc2ccccc2)CCN(Cc2cnn(C(C)C)c2)CC1	10.3%
COCCSc1nc2c(c(=O)[nH]c(=O)n2C)n1Cc1ccccc1Cl	2.74%
O=C(CNS(=O)(=O)c1cccc2nonc12)NCc1ccccc1	8.04%
CNC(=O)c1cc(F)ccc1Nc1cc(Nc2ccc3[nH]ncc3c2)ncc1C(F)(F)F	27.2%
CC(=O)N1CCN(c2nc(Nc3ccccc3C(=O)c3ccccc3)nc(OC(C(F)(F)F)C(F)(F)F)n2)CC1	10.2%
Cc1c(SC(F)(F)C(F)C(F)(F)F)c(=O)n(-c2ccccc2)n1C (stereo not drawn)	18.8%
O=C(CCCn1c(=S)[nH]c2ccccc2c1=O)NCc1cccc(Cl)c1	3.21%
O=C(O)C1CN(C(c2ccccc2)c2ccccc2)C1	3.68%
CCc1ccc2oc(-c3ccc(N)cc3)nc2c1	79.6% (active)
COc1ccccc1N1CCN(c2c(-c3ccc(Cl)cc3)c(=O)c2=O)CC1	70.2% (active)
COc1ccc(N2CC(CNC(=O)c3cccs3)CC2=O)cc1 (stereo not drawn)	6.17%

Structure (SMILES)	inhibition
Cc1cnc(Nc2ccc(N3CCOCC3)cc2)nc1NCc1cccc(C(F)(F)F)c1	67.6% (active)
Cc1ccc(NC(=O)C2CC3CCCN3C23C(=O)Nc2ccccc23)cc1 (stereo not drawn)	11.1%
CC(C)(C#N)OC(=O)Nc1cccc(Cl)c1	-3.72%
COc1ccc(-c2nc(N)c3[nH]cnc3n2)cc1	-34%
Cc1ccsc1/C=N/NS(=O)(=O)c1ccc(Br)cc1	-2.4%
NC(=O)c1c(NC(=O)Cc2ccccc2)sc2c1CCCCC2	-7.09%
COc1ccccc1Cn1c(SCC(=O)Nc2ccc(N(C)C)cc2)nc2ccccc2c1=O	-7.65%
CN(C(=S)Nc1ccc(Cl)cc1)c1c(N)n(Cc2ccccc2)c(=O)[nH]c1=O	-0.81%
CC(=O)c1c(C)[nH]c(C(=O)Nc2ccc(Cl)c(C(F)(F)F)c2)c1C	3.78%
COC(=O)C1=C(C)OC(N)=C(C#N)C1c1ccc(OCc2ccccc2)cc1 (stereo not drawn)	-17.6%
Nc1c(Cl)cc(N2C(=O)c3cccc([N+](=O)[O-])c3C2=O)cc1Br	-3.28%
Cc1ccc2nc(NCCOCCO)c(/C=C3\SC(=S)N(C(C)C)C3=O)c(=O)n2c1	-4.15%
CCN1/C(=C/c2ccc3cc(C)ccc3[n+]2CC)Sc2ccc(OC)cc21	83.3% (active)
Nc1nonc1-c1nc2ccccc2n1CC(=O)Nc1cccc(F)c1	40.7% (active)
O=C(NCCOc1ccccc1)c1ccc2nc(NCCN3CCOCC3)sc2c1	-44.4%
COC1CCN(c2nc(CN3CCCC3c3nccs3)nc3ccc(Cl)cc23)CC1 (stereo not drawn)	42.9% (active)
O=c1oc2ccccc2cc1-c1cn(-c2ccccc2)c(=S)[nH]1	72.7% (active)
COc1ccccc1-n1nnc(C(=O)NC2CCCc3ccccc32)c1N (stereo not drawn)	45.5% (active)
O=C(O)c1cc(N2C(=O)/C(=C/c3ccc(O)cc3)SC2=S)ccc1O	1.88%
COC(=O)CSc1nnc2c3ccccc3n(CCc3ccccc3)c2n1	-5.74%
CCOC(=O)N1CCc2c(sc(NC(=O)/C=C/c3cccc([N+](=O)[O-])c3)c2C#N)C1	33.5% (active)
COCCNC(=O)c1oc2ccc3c(c2c1C)C(=O)CC1(CCCC1)O3	-23.1%
C/C(=N\NC(=O)c1nnn(-c2nonc2N)c1C)c1ccc(Cl)c(Cl)c1	-6.68%
CCOc1ccc(-c2cn(-c3ccc(OC)cc3)c(SCC(=O)Nc3ccccc3C)n2)cc1	-24.2%

Structure (SMILES)	inhibition
CCCn1c(=O)[nH]c2c(C(N)=O)nc(-c3cn(C)nc3C)nc21	-23%
COc1ccc(-n2ncc3c(N4CCCC(C)C4)ncnc32)cc1 (stereo not drawn)	94.8% (active)
CCOC(=O)c1cc(-c2nnc(-c3ccccc3)o2)c(C)nc1C	-1.76%
COC(=O)c1ccccc1NC1=C/C(=N/S(=O)(=O)c2ccccc2)c2ccccc2C1=O	5.16%
Cc1cccc(C)c1-n1c(N)c(C(=O)Nc2cccc(Cl)c2)sc1=S	-13.7%
Cc1ccccc1-n1c(SCC#N)nc2c(sc(=S)n2-c2ccccc2C)c1=O	-17.8%
CN(C)CCNc1nc2c(c(=O)n(C)c(=O)n2C)n1Cc1ccc(F)cc1	10.5%
O=C(O)CCNCCC(=O)c1ccccc1	-12.1%
O=C(CC1C(=O)N(c2ccc(F)cc2)C(=O)N1Cc1cccs1)Nc1ccc(F)cc1 (stereo not drawn)	5.51%
O=C(Oc1cccc(NC(=O)c2ccccc2Cl)c1)c1ccc(Cl)c(S(=O)(=O)N2CCCCC2)c1	-1.45%
C=CCNc1ccc([N+](=O)[O-])cc1C#N	3.17%
O=C(CNC1=NCCCCC1)c1ccc(-c2ccccc2)cc1	-23.5%
O=C(CCl)Nc1c(C(=O)C2CC2)oc2ccccc12	-1.47%
CCC(=O)N[C@@H]1c2ccccc2C2(CCN(Cc3cn[nH]c3-c3ccccc3)CC2)[C@H]1OC	-3.33%
COc1ccc(-c2noc(CNC(=O)c3ccc(Br)cc3)n2)cc1	-8.01%
COc1ccc(Nc2nc(N3CCCC3)nc(N3CCCC3)n2)cc1	1.54%
Cc1c(/C=N\Nc2ccc([N+](=O)[O-])cc2)c2ccccc2n1C	12.8%
C=CCOC(=O)N1CCC(C(=O)NC(c2ccc(F)cc2)c2ccccn2)CC1 (stereo not drawn)	6.83%
C=CCn1c(=S)[nH]c2sc(-c3ccccc3)cc2c1=O	-58.7%
Cc1ccc(-c2nc3ccccc3s2)cc1NC(=O)c1sc2ccccc2c1Cl	-13.1%
CCNC(=O)CCc1nc(-c2cccc(C)c2)no1	-13.2%
COc1ccccc1OCC(=O)Nc1ncc(Cc2cccc(C)c2)s1	3.43%
O=C(Nc1ccc2[nH]ncc2c1)c1ccnc(OC2CCN(Cc3ccccc3)CC2)c1	82% (active)
CC(=O)C(C)(C)OC(=O)Nc1nccs1	4.65%

Structure (SMILES)	inhibition
CNC(=O)c1cc(F)ccc1Nc1cc(Nc2ccc(NC(C)=O)cn2)ncc1C(F)(F)F	84.8% (active)
COCCCNC(=O)/C(C#N)=C/c1cc(C)n(-c2cccc3ccccc23)c1C	47.1% (active)
O=C(Cn1cnc2ccc(Br)cc2c1=O)OC1CCCCC1	-11.3%
CCN1C(=O)/C(=C\c2cc(C)n(-c3ccccc3)c2C)C(C(=O)OC)=C1C	36.6% (active)
Cc1ncsc1C(=O)N1CCC(c2c(S(C)(=O)=O)cnc3ncnn23)CC1	11.5%
CCNc1nc(C)cc(Nc2ccc(N3CCOCC3)cc2)n1	1.76%
Cc1cc(-n2c(C)cc(C(=O)COC(=O)c3cc(=O)[nH]c4ccccc34)c2C)no1	-18.6%
Cn1cc(-c2nc(Nc3ccc(-n4cnc(N5CCC(O)CC5)n4)cc3)ncc2Br)cn1	85.4% (active)
C=CCOc1ccc(/C=C2\SC(=S)N(CCC(=O)O)C2=O)cc1	50.1% (active)
COc1cc2c(cc1/C=C1/NC(=O)N(Cc3ccccc3Cl)C1=O)OCO2	-0.77%
Cc1ccc(NC(=O)CSC2=C(C#N)C(c3ccc(F)cc3)CC(=O)N2)cc1 (stereo not drawn)	11.8%
Cc1nn(CC(=O)NCc2ccccn2)c(=O)c2ccccc12	-1.32%
CCOc1ccc(N(C)S(=O)(=O)c2ccc3[nH]cc(C(=O)NCc4cccnc4)c(=O)c3c2)cc1	3.1%
COC(=O)C1=C(C)NC2=C(C(=O)CC(c3ccccc3)C2)C1c1ccc(C)cc1 (stereo not drawn)	2.81%
CCOc1ccccc1NC(=O)c1ccc(F)c(S(=O)(=O)N2CCCC2)c1	-2.89%
CCOC(=O)C1=CN(Cc2ccc(Cl)cc2)C=C(C(=O)OCC)C1c1cccc(OCc2ccccc2)c1	5.47%
COc1cccc(CNC(=O)c2[nH]c3cc(-c4cn[nH]c4)ccc3c2CN(C)Cc2ccccc2)c1	-12.2%
Cc1nc(N)sc1-c1csc(Nc2ccc(O)cc2)n1	2.78%
O=C1CN(C(=O)CCl)c2ccccc2N1	14.1%
Cc1nc(Oc2cc3sc(C)nc3c3sccc23)c2c3c(sc2n1)CCCC3	4.62%
N#Cc1cnn(-c2nc3ccccc3[nH]2)c1N	-4.74%
